# Shown are actives, neighbours in structure and some others; about 3.9% of the full set was active somewhere.
# MITF act: MITF TRPM1 promoter activation in melanoma cells. SK-MEL-5 TRPM1-promoter luciferase, 24 h; % of positive control, neutral wells = 0. activation, % at 12.5 µM. actives 0.75% (n = 300,000);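 active = mean activation of at least 80% with every replicate also reaching 80%; inconclusive = mean reaches 80% but some replicate falls short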
# HSF1 inhib: HSF1 inhibition; NIH3T3-HGL HSE-luciferase, MG132-induced, luminescence 8 h; stronger effect = lower value; activity change, negative = inhibition, % at 7.5 µM (by protocol); actives 0.77% (n = 300,000);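 active = more than half of replicate wells show activity change below -50%, luminescence cut by over half; inconclusive = some wells, but at most half, below -50%; inactive = no replicate well below -50%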;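 also: luciferase reports HSF-1 transcriptional activity via heat shock element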
# Wnt act: activates Wnt/beta-catenin signaling in a reporter cell assay; activator, plate reader; activation, % at 9.35 µM; actives 1.2% (n = 300,000); AID 743398; in the data active = activation above about 30%, passing the limit was not always enough; inconclusive = no clear call, values can overlap the other calls
# HSF1 activator: increases HSF-1 driven luciferase reporter signal | NIH3T3-HGL HSF-1 luciferase reporter, MG132, 8 h; 100% = twice DMSO control signal | activation, % at 9 µM | actives 1.7% (n = 300,000);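 active = mean replicate activation of at least 50% with a set share of replicates each reaching 50%; inconclusive = only one of those two conditions met; inactive = mean below 50% and too few replicates reaching it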
# esBAF inh: inhibitors of esBAF chromatin remodeling in mouse ES cells; Bmi1-luciferase knock-in reporter, 24 h; 100% = twice the neutral-well signal; reporter increase, % at 12.5 µM; actives 2% (n = 350,000); AID 602393; in the data active = activation above about 40%; inconclusive = no clear call, values can overlap the other calls;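 also: a rise in the Bmi1 reporter signal indicates esBAF inhibition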
# Numbers stand for hits; . = inactive; ? = inconclusive; / = no result shown.
SMILES,MITF act,HSF1 inhib,Wnt act,HSF1 activator,esBAF inh
COc1ccccc1C(O)Cc1nc2ccccc2n1C (configuration not stated),.,.,/,.,48
CC1CCc2c(sc(NC(=S)NC(=O)c3ccccc3)c2C#N)C1 (configuration not stated),.,.,.,58.7,/
Oc1ccccc1C=NN=C1c2ccccc2-c2ccccc21,.,/,?,/,/
CCOC(=O)c1c(-c2ccc(C)o2)csc1NC(=O)COC(=O)c1ccc(NC(N)=O)cc1,.,.,/,74,.
C[C@H](CO)N1C[C@H](C)[C@H](CN(C)C(=O)C2CC2)Oc2cc(-c3cccc(C#N)c3)ccc2S1(=O)=O,/,/,/,/,.
Cc1c(C(=O)Nc2ccccc2)cnn1-c1ccccc1,.,.,63,.,/
CCCCc1nc2cc(C(=O)N3CCC(O)CC3)ccc2o1,.,.,.,.,.
CNC[C@@H]1OCCCC[C@@H](C)Oc2ccc(NS(=O)(=O)c3cn(C)cn3)cc2C(=O)N([C@H](C)CO)C[C@H]1C,/,/,/,/,.
O=[N+]([O-])c1ccccc1OCc1nc(-c2cccs2)no1,119,.,.,82,/
COC(=O)c1cc(COc2ccc3oc(C)c(C(=O)OC(C)C)c3c2)c(C)o1,.,-80,/,.,/
C[C@H](CO)N1C[C@H](C)[C@@H](CN(C)Cc2ccncc2)Oc2ncc(C#Cc3cccnc3)cc2C1=O,/,/,/,/,.
Cc1cc(C)c(S(=O)(=O)N2CCN=C2c2ccccc2)cc1C,.,.,.,.,.
C[C@H](CO)N1C[C@H](C)[C@H](CN(C)Cc2ccc3c(c2)OCO3)Oc2ncc(C#CCN(C)C)cc2C1=O,/,/,/,/,.
C(=C/c1nccc2c1[nH]c1ccccc12)/c1ccc2c(c1)OCO2,.,.,.,.,76
CSc1ccccc1-c1nnc(-c2ccccc2)o1,.,.,/,.,43
Cc1ccc(C(=O)N/N=C/c2ccoc2)cc1C,.,.,.,.,50
Cc1c(C(=O)Nc2ccncc2)sc2nc(-c3ccc(F)cc3)cn12,.,.,.,.,.
CO[C@H]1CC[C@@H]2CCN(C)C(=O)CCCN(C)C(=O)c3cccc(C#N)c3OC[C@H]1O2,/,/,/,/,.
COc1ccc(NC(=O)Nc2cccc3c2O[C@H](CN(C)S(=O)(=O)c2ccc(Cl)cc2)[C@@H](C)CN([C@@H](C)CO)C3=O)cc1,/,/,/,/,.
COc1ccccc1C(=O)Nc1cccc2cccnc12,.,.,.,.,64
COc1ccc(-c2nnc(SCC(C)C)o2)cc1,.,.,42,.,/
O=c1o[nH]c(-c2ccccc2)c1-c1ccccc1,/,-59.8,.,.,/
Cc1c(C(=O)NC2CCOC2)oc2c(F)cccc12 (configuration not stated),?,.,.,.,69.5
C[C@@H]1CN([C@H](C)CO)C(=O)c2cc(NC(=O)Cn3cnnn3)ccc2O[C@H]1CN(C)Cc1ccc2c(c1)OCO2,/,/,/,/,.
Cc1ccc(C(=O)N=c2sccn2C)cc1C,.,.,?,.,/
SMILES,MITF act,HSF1 inhib,Wnt act,HSF1 activator,esBAF inh
Cn1c(/C=C/c2ccc([N+](=O)[O-])o2)nc2ccccc2c1=O,.,.,/,62,.
CC(C)CN(/C=N/c1sc2c(c1C#N)CCCCC2)CC(C)C,.,.,.,.,.
CC(=O)Nc1ccc(-c2csc(Nc3cc(C)ccn3)n2)cc1,.,.,.,.,?
O=c1c2ccccc2sc2ccc(Cl)cc12,.,.,/,.,/
Clc1ccccc1Nc1nc2ccccc2o1,.,/,60,/,.
C[C@@H]1CN([C@@H](C)CO)C(=O)c2cc(-c3cccc(C#N)c3)cnc2O[C@H]1CN(C)C(=O)C1CC1,/,/,/,/,.
C[C@H]1CN([C@@H](C)CO)C(=O)c2cccc(NC(=O)Nc3cccc4ccccc34)c2O[C@@H]1CN(C)S(=O)(=O)c1cccs1,/,/,/,/,.
CNC(=O)c1ccsc1NC(=O)c1ccc2c(c1)CCCC2,.,.,.,.,56
O=C(Nc1ccc(F)c(Cl)c1)c1csc([C@@H]2C[C@H](O)[C@@H](CO)O2)n1,/,/,.,/,43
CO[C@@H]1CN(C)C(=O)c2cc(NS(=O)(=O)c3ccc(Cl)cc3)ccc2OC[C@@H](C)N(C(=O)Cc2cccnc2)C[C@H]1C,/,/,/,/,.
COc1ccc(N2CCN(C(=O)COC(=O)[C@@H](NC(=O)OCc3ccccc3)C(C)C)CC2)cc1,.,/,.,/,.
O=C(N=Nc1c(O)n(Cc2ccccc2)c2ccccc12)c1cc2ccccc2cc1O,89,.,.,.,/
CCCCOc1ccc(CSc2n[nH]c(C)n2)cc1,93,.,/,.,.
CC(C)(C)c1ccc(-n2nc(C#N)c(Cl)cc2=O)cc1,.,.,.,152.6,/
C[C@@H]1CN([C@@H](C)CO)S(=O)(=O)c2ccc(C#CCN(C)C)cc2O[C@H]1CN(C)C(=O)C1CCC1,/,/,/,/,.
Cc1ccc(/C=C/C(=O)c2nc3ccccc3[nH]2)cc1,.,.,36.7,.,.
COc1cc(/C=N/n2cnnc2)ccc1OCc1ccc(C)cc1,.,.,/,.,57
Cc1nn(-c2ccccc2)c(C)c1/C=N/Nc1nc2ccccc2[nH]1,.,.,172.8,422.6,.
O=C(C[C@H]1CC[C@@H](NC(=O)c2ccc3c(c2)OCO3)[C@@H](CO)O1)NCc1ccc(Oc2ccccc2)cc1,/,/,/,/,.
O=C(O)c1c2c(nc3ccccc13)/C(=C/c1ccc(OC(F)F)cc1)CCC2,.,.,.,.,59
CC(C)NC(=O)N(C)C[C@@H]1OCCCC[C@@H](C)Oc2ccc(NC(=O)CCCCCC(=O)Nc3ccccc3N)cc2C(=O)N([C@H](C)CO)C[C@@H]1C,/,/,/,/,.
C[C@@H]1CN([C@@H](C)CO)S(=O)(=O)c2ccc(C3=CCCC3)cc2O[C@@H]1CN(C)Cc1cncnc1,/,/,/,/,.
COc1cc(C(=O)NCC2CCCO2)ccc1OCc1ccc(Cl)cc1 (configuration not stated),.,/,.,/,.
COc1ccccc1-c1cnn2c(NC3CCCC3)cc(C)nc12,140,.,.,?,62
COc1ccc2oc(-c3ccccc3)cc(=O)c2c1,/,/,.,/,.
SMILES,MITF act,HSF1 inhib,Wnt act,HSF1 activator,esBAF inh
CCc1ccc(Nc2nc(C)cc(C)n2)cc1,/,.,.,.,49
CC(=O)NC(c1cccc(F)c1)c1nc(-c2cc3ccccc3o2)cs1 (configuration not stated),/,/,.,/,.
NCC[C@H]1CC[C@H](NC(=O)c2ccccc2F)[C@@H](CO)O1,/,/,/,/,.
C[C@@H](O)C#Cc1cnc2c(c1)C(=O)N([C@@H](C)CO)C[C@H](C)[C@@H](CN(C)C(=O)Nc1ccc(C(F)(F)F)cc1)O2,/,/,/,/,.
Cn1c(SCC(=O)NCc2ccco2)nnc1-c1cccs1,/,.,.,55,.
O=C(OCC(=O)N1CCN(Cc2ccccc2)CC1)c1cc(Cl)ccc1[N+](=O)[O-],.,/,36.9,/,.
Cc1ccc(OCCn2nc3ccccc3n2)c(C)c1,/,.,.,?,55
Cc1oc(-c2ccccc2F)nc1CS(=O)(=O)CC(=O)NCCCN1CCN(C)CC1,.,.,.,148,.
CC(NC(=O)c1sc2ccccc2c1Cl)C1CCCO1 (configuration not stated),126,.,.,69,/
COc1cc(/C=N/NC(=O)c2ccccc2O)ccc1OCC(=O)Nc1ccccc1,.,.,.,.,.
CCOc1ccc(-n2cc(-c3ccc(OC)c(OC)c3)[nH]c2=S)cc1,.,.,.,55,.

# From PubChem BioAssay
